Experimental data published in PubChem BioAssay (NCATS).
“And” between values parts separate entries of the source, which are not always exact repeats. Equal values may be shown once. Results filed as inconclusive are left out. Where a structure was tested more than once in an assay, its records may differ in their call. The source made the active and inactive calls. Calls follow the shape of the dose curve; as a rule, active = well fitted curve in the direction sought with a large enough effect; inconclusive = small, poorly fitted or top-dose-only effect, or another doubt; inactive = no such curve, though single readings can be large; an effect the other way counts as inactive or inconclusive.

Columns and labels:
MKL-1 = assay: qHTS assay to identify novel small-molecules to repurpose for Merkel cell carcinoma treatment (AID 1296009); settings: MCC and control cell lines, CellTiter-Glo viability, 72 h; series mostly up to 46 µM; also: nearly all actives have a fitted effect of over 60% in size
Outline: (§1)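 72 hr, 37 degree celsius; NPC 8-pt / MIPE 11-pt dose response; compound pinned in DMSO; CellTiter-Glo, 10 min RT, luminescence; normalized to no-cell and DMSO controls.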

MKL-2 = assay: as above; settings: MCC and control cell lines, CellTiter-Glo viability, 72 h; series mostly up to 46 µM
Outline: as §1

UISO = assay: as above; settings: MCC and control cell lines, CellTiter-Glo viability, 72 h; series mostly up to 46 µM
Outline: as §1

WaGa = assay: as above; settings: MCC and control cell lines, CellTiter-Glo viability, 72 h; series mostly up to 46 µM
Outline: as §1

CAOV3 = assay: Primary qHTS to identify gynecologic anti-cancer compounds using libraries of approved drugs and bioactive compounds (AID 1345084); settings: Gynecologic cancer cell panel viability, ATPlite luminescence, 48 h; series mostly up to 57.5 µM; also: nearly all actives have a fitted effect of over 55% in size
Outline: (§2)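 Luminescence from the ATPlite ATP-monitoring reagent indicates viable cell number; lower signal means cytotoxicity. Cells received compound 16 h after seeding and were exposed for 48 h across five concentrations.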

CASKI = assay: as above; settings: Gynecologic cancer cell panel viability, ATPlite luminescence, 48 h; series mostly up to 57.5 µM
Outline: as §2

Es-2 = assay: as above; settings: Gynecologic cancer cell panel viability, ATPlite luminescence, 48 h; series mostly up to 57.5 µM
Outline: as §2

Hek293T = assay: as above; settings: Gynecologic cancer cell panel viability, ATPlite luminescence, 48 h, control line for the selectivity index; series mostly up to 57.5 µM
Outline: as §2

JEG-3 = assay: as above; settings: Gynecologic cancer cell panel viability, ATPlite luminescence, 48 h; series mostly up to 57.5 µM
Outline: as §2

OV90 = assay: as above; settings: Gynecologic cancer cell panel viability, ATPlite luminescence, 48 h; series mostly up to 57.5 µM
Outline: as §2

PA-1 = assay: as above; settings: Gynecologic cancer cell panel viability, ATPlite luminescence, 48 h; series mostly up to 57.5 µM
Outline: as §2

SKOV3 = assay: as above; settings: Gynecologic cancer cell panel viability, ATPlite luminescence, 48 h; series mostly up to 57.5 µM
Outline: as §2

Tov-21-G = assay: as above; settings: Gynecologic cancer cell panel viability, ATPlite luminescence, 48 h; series mostly up to 57.5 µM
Outline: as §2

Tov112D = assay: as above; settings: Gynecologic cancer cell panel viability, ATPlite luminescence, 48 h; series mostly up to 57.5 µM
Outline: as §2

[1] = Drug repurposing screens with cells derived from glioblastoma tumor samples (AID 1345199); settings: GBM patient neurospheres viability, ATP luminescence, 48 h; also: nearly all actives have a fitted effect of over 40% in size; as to activity, negative = cell killing: % is scaled to controls: 0 for no effect and ±100 for the full control effect
Outline: (§3)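 Four patient lines of CD133+ GBM neurospheres were screened at several concentrations; hits were retested in those lines plus three slower-growing GBM lines, using 48-hour treatment and ATP-based viability.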

astro = assay: as above; settings: viability, ATP luminescence, 48 h; series mostly up to 45.9 µM
Outline: as §3

C33A = assay: Primary qHTS to identify gynecologic anti-cancer compounds using libraries of approved drugs and bioactive compounds (AID 1345084); settings: Gynecologic cancer cell panel viability, ATPlite luminescence, 48 h; series mostly up to 57.5 µM; also: nearly all actives have a fitted effect of over 55% in size
Outline: as §2

HeLa = assay: as above; settings: Gynecologic cancer cell panel viability, ATPlite luminescence, 48 h; series mostly up to 57.5 µM
Outline: as §2

[2] = qHTS assay to identify inhibitors of the type 1 interferon - major histocompatibility complex class I in skeletal muscle: Counter screen cell viability and HiBit confirmation (AID 1347412); settings: iHSKM muscle cells + IFN-b, HiBiT or CellTiter-Glo, 24 h; also: nearly all actives have a fitted effect of over 60% in size
Outline: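 Human myoblast knock-in line, 4.0 ng/ml IFN-beta stimulation, 24 h compound treatment. Endpoints: HiBiT lytic luminescence (HLA-B level) and CellTiter Glo (ATP). Dosing 12 concentrations, 3-fold steps, 46 uM highest final.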

[3] = at 20 µM (top of the series), tumour line C
[4] = at 21.2 µM (top of the series), tumour line B
[5] = at 21.2 µM (top of the series), tumour line D
[6] = at 21.3 µM (top of the series), tumour line A
[7] = at 45.9 µM (top of the series), tumour line B
[8] = at 45.9 µM (top of the series), tumour line D
[9] = at 46.1 µM (top of the series), tumour line C
Potency is read from the fitted curve at half-maximal effect.

CCn1cc(C(=O)O)c(=O)c2cc(F)c(N3CCNCC3)cc21
inactive: Potency (MKL-1) | Potency (MKL-2) | Potency (UISO) | Potency (WaGa) | Potency (CAOV3) | Potency (CASKI) | Potency (Es-2) | Potency (Hek293T) | Potency (JEG-3) | Potency (OV90) | Potency (PA-1) | Potency (SKOV3) | Potency (Tov-21-G) | Potency (Tov112D) | activity, negative = cell killing [1, 3] 2.43% | activity, negative = cell killing [1, 4] -7.83% | activity, negative = cell killing [1, 5] -12% | activity, negative = cell killing [1, 6] -21.7% | activity, negative = cell killing [1, 7] 1.94% | activity, negative = cell killing [1, 8] 2.4% | activity, negative = cell killing [1, 9] -8.69% | Potency (astro)

Nc1nc(=S)c2[nH]cnc2[nH]1
inactive: Potency (astro)
active: Potency (MKL-1) 2.37 µM and 23.5 µM | Potency (MKL-2) 7.5 µM | Potency (UISO) 1.33 µM | Potency (WaGa) 3.35 µM and 10.5 µM | Potency (CASKI) 3550 nM | Potency (Es-2) 7080 nM | Potency (JEG-3) 3160 nM | Potency (OV90) 8910 nM | Potency (PA-1) 3550 nM | Potency (Tov-21-G) 3550 nM | Potency (Tov112D) 1410 nM

CN(C)c1ccc(C(=C2C=CC(=[N+](C)C)C=C2)c2ccc(N(C)C)cc2)cc1
active: Potency (MKL-1) 118 nM | Potency (MKL-2) 94.4 nM and 11.8 nM | Potency (UISO) 841 nM and 187 nM | Potency (WaGa) 596 nM and 296 nM | Potency (C33A) 10000 nM | Potency (CAOV3) 1410 nM | Potency (CASKI) 1120 nM | Potency (Es-2) 1780 nM | Potency (HeLa) 2000 nM | Potency (JEG-3) 14100 nM | Potency (PA-1) 447 nM | Potency (SKOV3) 316 nM | Potency (Tov-21-G) 1780 nM | Potency (Tov112D) 2000 nM | Potency (astro) 2510 nM | Potency ([2]; HiBiT) 9910 nM | Potency ([2]; Viability) 9910 nM

CCc1c2c(nc3ccc(OC(=O)N4CCC(N5CCCCC5)CC4)cc13)-c1cc3c(c(=O)n1C2)COC(=O)[C@]3(O)CC
active: Potency (MKL-1) 1.88 µM and 1.87 µM | Potency (MKL-2) 944 nM and 296 nM | Potency (UISO) 0.833 µM | Potency (WaGa) 422 nM and 662 nM | Potency (Es-2) 14100 nM | Potency (PA-1) 12600 nM | Potency (Tov112D) 10000 nM | Potency ([1]; tumour line A) 1000 nM
inactive: Potency (Hek293T) | Potency (JEG-3) | Potency (OV90) | Potency (Tov-21-G) | activity, negative = cell killing [1, 9] -5.46%

CCN(C)C(=O)Oc1cccc([C@H](C)N(C)C)c1
active: Potency ([1]; tumour line A) 20000 nM
inactive: Potency (MKL-1) | Potency (MKL-2) | Potency (UISO) | Potency (WaGa) | Potency (C33A) | Potency (CAOV3) | Potency (CASKI) | Potency (Es-2) | Potency (Hek293T) | Potency (JEG-3) | Potency (OV90) | Potency (PA-1) | Potency (SKOV3) | Potency (Tov-21-G) | Potency (Tov112D) | activity, negative = cell killing [1, 7] -13.1% | activity, negative = cell killing [1, 8] -25.1% | activity, negative = cell killing [1, 9] -30% | Potency (astro)

C[C@@H](CN1CC(=O)NC(=O)C1)N1CC(=O)NC(=O)C1
inactive and 5.9 µM (active): Potency (MKL-1)
inactive and 3.72 µM (active): Potency (WaGa)
inactive: Potency (MKL-2) | Potency (UISO) | Potency (C33A) | Potency (CAOV3) | Potency (CASKI) | Potency (Es-2) | Potency (Hek293T) | Potency (JEG-3) | Potency (OV90) | Potency (PA-1) | Potency (SKOV3) | Potency (Tov-21-G) | Potency (Tov112D) | activity, negative = cell killing [1, 7] -2.51% | activity, negative = cell killing [1, 8] -10.3% | activity, negative = cell killing [1, 9] -0.792% | Potency (astro)

CS(=O)(=O)c1ccc([C@@H](O)[C@@H](CO)NC(=O)C(Cl)Cl)cc1
inactive: Potency (MKL-1) | Potency (MKL-2) | Potency (UISO) | Potency (WaGa) | Potency (C33A) | Potency (CAOV3) | Potency (CASKI) | Potency (Es-2) | Potency (HeLa) | Potency (Hek293T) | Potency (JEG-3) | Potency (OV90) | Potency (PA-1) | Potency (SKOV3) | Potency (Tov112D) | activity, negative = cell killing [1, 3] -12.8% | activity, negative = cell killing [1, 4] -9.12% | activity, negative = cell killing [1, 5] -24.7% | activity, negative = cell killing [1, 6] -19.8%

O=C(N[C@H](CO)[C@H](O)c1ccc([N+](=O)[O-])cc1)C(Cl)Cl
inactive: Potency (MKL-1) | Potency (MKL-2) | Potency (UISO) | Potency (WaGa) | Potency (C33A) | Potency (CASKI) | Potency (Es-2) | Potency (Hek293T) | Potency (JEG-3) | Potency (PA-1) | Potency (SKOV3) | Potency (Tov112D) | activity, negative = cell killing [1, 7] -13.1% | activity, negative = cell killing ([1]; at 46 µM (top of the series), tumour line A) -46.2% | activity, negative = cell killing [1, 9] -18.2% | activity, negative = cell killing ([1]; at 91.6 µM (top of the series), tumour line B) -17.6% | Potency (astro)

CC(C)C[C@H](NC(=O)[C@H](CCc1ccccc1)NC(=O)CN1CCOCC1)C(=O)N[C@@H](Cc1ccccc1)C(=O)N[C@@H](CC(C)C)C(=O)[C@@]1(C)CO1
inactive: Potency (JEG-3)
active: Potency (MKL-1) 5.3 nM and 37.2 nM | Potency (MKL-2) 1.1 nM and 14.8 nM | Potency (UISO) 18.8 nM and 59 nM | Potency (WaGa) 4.7 nM and 29.6 nM | Potency (C33A) 316 nM | Potency (CASKI) 316 nM | Potency (Es-2) 316 nM | Potency (HeLa) 794 nM | Potency (Hek293T) 251 nM | Potency (OV90) 251 nM | Potency (PA-1) 89.1 nM | Potency (SKOV3) 251 nM | Potency (Tov-21-G) 251 nM | Potency (Tov112D) 708 nM | Potency (astro) 708 nM | Potency ([2]; HiBiT) 88.3 nM
